Results on 28 compounds are retold here after PubChem BioAssay AID504558 (Broad Institute, 2011).

Screen size: about 350,000 compounds; about 2,400 (0.69%) were called active. The entries come from a sample that favours actives as a whole. Values without a mark were called inactive. No stated cut-off is given here; in the data, active means inhibition above about 41%; inconclusive means no clear call, values can overlap the other calls; inactive means below that.

This assay is described as follows: blockers of LMP1-induced NF-kB reporter signal – cell-based, luminescence, single point, primary screen (AID 504558).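 Further: 0% = neutral control wells and 100% = reference inhibitor control.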 The note with it: LMP1-induced NF-kappaB luciferase reporter cells, at 12.5 µM, active compounds read high.
As to `CCn1c(/C=N/NC(=O)c2ccc(OC)cc2)nc2ccccc21`, the inhibition was 4.88%.

Turning to `COc1cccc(/C=N\Nc2nncc(-c3ccccc3)n2)c1`, the inhibition was -5.65%.

For `O=C(Cc1ccccc1)NNC(=O)C1CCN(c2ncccn2)CC1`, the inhibition is -1.53%.

As for `COC(=O)c1ccc(NCc2cc(O)ccc2O)cc1`, the inhibition was -94.1%.

With `COc1ccc(-c2csc(Nc3cccc(C)n3)n2)cc1OC`, the inhibition is 56.6% (active).

For the compound `CC1=C(C(=O)N2CCOCC2)CC(CC(=O)NCc2cccc3ccccc23)C(=O)N1CCC1=CCCCC1` (stereo not drawn), the inhibition is -1.54%.

Regarding `O=C(NCCN1CCOCC1)C1CCN(S(=O)(=O)c2ccccc2)CC1`, the inhibition is 5.14%.

Turning to `CCCCCC(=O)N1C[C@H](O)[C@@H](n2cc(COC(=O)c3ccccc3)nn2)C[C@@H]1c1ccc(C)cc1`, the inhibition was -2.09%.

For the compound `Cc1ccnc(NC(=O)Cn2ccc([N+](=O)[O-])n2)c1`, the inhibition is 53.9% (active).

Regarding `O=C1CC[C@@H](C(=O)N2CSC[C@@H]2C(=O)Nc2ccc(C(F)(F)F)cc2)N1`, the inhibition is -8.12%.

As to `C[C@H](CO)N1C[C@H](C)[C@H](CN(C)C(=O)Nc2ccc3c(c2)OCO3)Oc2ncc(Br)cc2C1=O`, the inhibition is -7.49%.

Consider `O=C(COC(=O)c1ccc(S(=O)(=O)N2CCCCCC2)cc1)Nc1ccccc1C(F)(F)F`, for which the inhibition was -10.6%.

In the case of `CCN(Cc1ccncc1)C(=S)Nc1ccccc1C`, the inhibition is 0.031%.

As to `CCOC(=O)/C(=C\c1ccc([N+](=O)[O-])cc1)C(=O)c1cc(C(C)=O)c(Nc2ccccc2)s1`, the inhibition is 55.7% (active).

For the compound `Nc1cc(=O)c2[nH]cnc2[nH]1`, the inhibition was 5.05%.

As for `COc1ccc(S(=O)(=O)N2CCC(C(=O)NCCC(=O)Nc3ccccc3OC)CC2)cc1`, the inhibition was 1.21%.

`Cc1ccc(-c2cc(N)on2)cc1`: the inhibition is -11.1%.

With `CC(=O)N1c2ccc(S(=O)(=O)N3CCC(C(=O)N4CCN(c5ccccc5)CC4)CC3)cc2CC1C` (stereo not drawn), the inhibition was 4.09%.

Regarding `Cc1ccc(-c2nnn(CC(=O)N(Cc3ccco3)C(C(=O)NC(C)(C)C)c3ccncc3)n2)o1` (stereo not drawn), the inhibition was 54.6% (active).

Turning to `CC(C)n1cnc2c(Nc3cccc(Cl)c3)nc(N(CCO)CCCO)nc21`, the inhibition was -2.02%.

For `CCOc1ccc(N/C=C/C(=O)c2ccccc2)cc1`, the inhibition was 82.1% (active).

Turning to `COc1ccc(NC(=O)C/C(C)=N/NC(=O)c2cnccn2)cc1Cl`, the inhibition is 0.411%.

With `O=C(c1cc(-c2ccc(O)cc2)on1)N1CCCc2ccccc21`, the inhibition was 83.9% (active).

On to `CCCCN(C(C)=O)c1ccc2c(c1)C1CC2CCN1Cc1ccccc1` (stereo not drawn), for which the inhibition was 2.88%.

`O=C(Cn1ccc([N+](=O)[O-])n1)NCc1cccs1`: the inhibition was -5.11%.

For the compound `CC1=C(C(=O)N2CCOCC2)CC(CC(=O)NCC2CCCCC2)C(=O)N1Cc1ccc(F)cc1` (stereo not drawn), the inhibition is -0.637%.

In the case of `COc1cc2c(cc1OC)CN(CC(=O)Nc1ccc(F)cc1)CC2`, the inhibition is 9.89%.

As for `CCCCN1C(=O)C(CC(=O)NC(c2ccccc2)c2ccccc2)CC(C(=O)N2CCOCC2)=C1C` (stereo not drawn), the inhibition was -3.52%.
